The structures appear in SMILES notation. This is part of a sample that, as a whole, favours compounds with a hit. Of some 79,000 tested, about 15% had one in any assay. Unmarked numbers belong to inactive results. Active and inactive are the calls of the source. Cut-off read from the data, not from the text of the source: active = growth inhibition above about 70%; inactive = the rest.

One experiment is described as follows: NCI Yeast Anticancer Drug Screen. Data for the wt2 strain (AID 169).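 Note: 0% = growth of vehicle-treated yeast cultures.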 The following applies: S. cerevisiae wt2 strain growth inhibition; at 3.7 µM; stronger effect = higher value. The method, boiled down:
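Values express reduction in yeast growth under compound treatment, referenced to vehicle-treated cells.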
As for `C/C(=N\NC(=S)SCc1ccccc1)c1ccccn1`, the growth inhibition was -25%.
Consider `CC[C@@]1(O)C(=O)OCc2c1cc1n(c2=O)Cc2cc3c(N)cccc3nc2-1`, for which the growth inhibition was -9%.
With `CC(=O)OCCOCNC(=S)N/N=C(\C)c1cnccn1`, the growth inhibition is -24%.
On to `COc1ccc(C2c3cc4c(cc3OC(C)(O)C2C)OCO4)c(OC)c1` (configuration not stated), for which the growth inhibition is 0%.
On the same count and under the same terms, the result for `COc1ccc(Br)c(C(=O)Sc2nnnn2-c2cccc(Cl)c2)c1` reads -15%.
On the same count and under the same terms, the result for `O=C(NNc1ccnc2cc(Cl)ccc12)/C(=C\c1ccccc1Cl)NC(=O)c1ccccc1` reads 28%; that for `CSC(=S)Nc1cccc(C)n1`, -30%; that for `O=C(/C=C\c1ccc(Cl)cc1Cl)c1cccs1`, -1%.
As to `COc1ccc(-c2cn(-c3ccc(I)cc3)c3ncnc(N)c23)cc1`, the growth inhibition was -8%.
The same measure, in the same setting: the result for `CN(C)c1ccc(C(C#N)=C(C#N)C#N)cc1` reads 0%; that for `COc1cc(/C=C2\CCc3ccccc3C2=O)cc(OC)c1OC`, 0%; that for `CC(C)/C(Cl)=N\OC(=O)Nc1cccc(Cl)c1`, -3%.
Consider `CC1(C)[C@@H]2CC[C@]1(C)[C@H](OC(=O)CSC#N)C2`, for which the growth inhibition was 5%.
Turning to `NNC(=O)CCc1ccc2ccc3ccccc3c2c1`, the growth inhibition was -1%.
Consider `C=CC(C)(O)CCC1C(=C)C(O)CC2C(C)(C)CCCC12C` (configuration not stated), for which the growth inhibition was -12%.
Turning to `S=C(Nc1ccc(Cl)c(Cl)c1)SCc1ccc2c(c1)OCO2`, the growth inhibition was 90% (active).
Still for that read-out and setting: the same measure for `COc1cc(C2C3=C(COC3=O)Oc3cc4c(cc32)OCO4)ccc1O` (configuration not stated): -4%.
As for `S=C(Nc1ccc(Cl)cc1)SC1CCCCC1`, the growth inhibition was -22%.
On the same count and under the same terms, the result for `Nc1nc(-c2cccnc2)cc(-c2cc(-c3cccnc3)nc(N)n2)n1` reads 0%.
On the same count and under the same terms, the same measure for `COC1=CC(=O)C2C(C1=O)C(c1ccc(Cl)cc1)[C@@H]2C` (some centres not stated): 22%.
Same read-out and setting: the result for `O=[N+]([O-])c1cc(CCl)ccc1CCl` reads 15%.
On to `COc1ccc(/C=C2\SC(=S)N(/C=C/c3nc4ccccc4[nH]c3=O)C2=O)cc1OC`, for which the growth inhibition is 3%.
On the same count and under the same terms, the same measure for `CCCN(CCC)CC(O)c1cc(-c2ccc(Cl)cc2)nc2c(C)c(Cl)ccc12` (configuration not stated): -7%.
Turning to `O=C(Nc1ccccc1)OCCc1ccc(Cl)c(Cl)c1`, the growth inhibition is -6%.
The same measure, in the same setting: the result for `CC(O)C(O)C(O)C(/C=N\Nc1ccccc1)=N/Nc1ccccc1` (configuration not stated) reads 8%; that for `C#CCCCc1ccccc1`, -55%; that for `CC(=O)Cc1ccc[cH-]1.[Fe+2].c1cc[cH-]c1`, 5%.
For `Cc1cc(I)ccc1N`, the growth inhibition was -10%.
As to `CC(C)(CN1CCCCC1)C(=O)CC(SCCS(=O)(=O)O)c1ccc(Br)cc1` (configuration not stated), the growth inhibition is 3%.
Same read-out and setting: the same measure for `C[Si](C)(C)CNC(=O)OCc1ccccc1`: -1%.
As to `CC(C(=O)N1C(=O)N(C(=O)[C@H](C)C(O)c2ccccc2)[C@H](c2ccccc2)[C@H]1c1ccccc1)[C@@H](O)c1ccccc1` (some centres not stated), the growth inhibition is -7%.

Still in this experiment, the particulars now being: S. cerevisiae wt2 strain growth inhibition; at 11.0 µM; stronger effect = higher value.
As to `C/C(=N\NC(=S)SCc1ccccc1)c1ccccn1`, the growth inhibition was 72% (active).
Same read-out and setting: the result for `CC[C@@]1(O)C(=O)OCc2c1cc1n(c2=O)Cc2cc3c(N)cccc3nc2-1` reads -8%.
Turning to `CC(=O)OCCOCNC(=S)N/N=C(\C)c1cnccn1`, the growth inhibition was 6%.
In the case of `COc1ccc(C2c3cc4c(cc3OC(C)(O)C2C)OCO4)c(OC)c1` (configuration not stated), the growth inhibition was -2%.
The same measure, in the same setting: the result for `COc1ccc(Br)c(C(=O)Sc2nnnn2-c2cccc(Cl)c2)c1` reads -35%; that for `O=C(NNc1ccnc2cc(Cl)ccc12)/C(=C\c1ccccc1Cl)NC(=O)c1ccccc1`, 45%; that for `CSC(=S)Nc1cccc(C)n1`, -31%.
`O=C(/C=C\c1ccc(Cl)cc1Cl)c1cccs1`: the growth inhibition is -3%.
The same measure, in the same setting: the result for `COc1ccc(-c2cn(-c3ccc(I)cc3)c3ncnc(N)c23)cc1` reads -10%.
On the same count and under the same terms, the result for `CN(C)c1ccc(C(C#N)=C(C#N)C#N)cc1` reads -1%.
In the case of `COc1cc(/C=C2\CCc3ccccc3C2=O)cc(OC)c1OC`, the growth inhibition was -10%.
Still for that read-out and setting: the same measure for `CC(C)/C(Cl)=N\OC(=O)Nc1cccc(Cl)c1`: -2%; for `CC1(C)[C@@H]2CC[C@]1(C)[C@H](OC(=O)CSC#N)C2`: 25%; for `NNC(=O)CCc1ccc2ccc3ccccc3c2c1`: 2%.
Still for that read-out and setting: the result for `C=CC(C)(O)CCC1C(=C)C(O)CC2C(C)(C)CCCC12C` (configuration not stated) reads -13%; that for `S=C(Nc1ccc(Cl)c(Cl)c1)SCc1ccc2c(c1)OCO2`, 100% (active); that for `COc1cc(C2C3=C(COC3=O)Oc3cc4c(cc32)OCO4)ccc1O` (configuration not stated), -5%.
With `S=C(Nc1ccc(Cl)cc1)SC1CCCCC1`, the growth inhibition is 78% (active).
Turning to `Nc1nc(-c2cccnc2)cc(-c2cc(-c3cccnc3)nc(N)n2)n1`, the growth inhibition is 1%.
Turning to `COC1=CC(=O)C2C(C1=O)C(c1ccc(Cl)cc1)[C@@H]2C` (some centres not stated), the growth inhibition is 94% (active).
For the molecule `O=[N+]([O-])c1cc(CCl)ccc1CCl`, the growth inhibition is 54%.
For `COc1ccc(/C=C2\SC(=S)N(/C=C/c3nc4ccccc4[nH]c3=O)C2=O)cc1OC`, the growth inhibition is 28%.
Still for that read-out and setting: the result for `CCCN(CCC)CC(O)c1cc(-c2ccc(Cl)cc2)nc2c(C)c(Cl)ccc12` (configuration not stated) reads 99% (active).
The same measure, in the same setting: the same measure for `O=C(Nc1ccccc1)OCCc1ccc(Cl)c(Cl)c1`: 5%; for `CC(O)C(O)C(O)C(/C=N\Nc1ccccc1)=N/Nc1ccccc1` (configuration not stated): 10%; for `C#CCCCc1ccccc1`: -54%.
Consider `CC(=O)Cc1ccc[cH-]1.[Fe+2].c1cc[cH-]c1`, for which the growth inhibition is 13%.
Same read-out and setting: the same measure for `Cc1cc(I)ccc1N`: -13%; for `CC(C)(CN1CCCCC1)C(=O)CC(SCCS(=O)(=O)O)c1ccc(Br)cc1` (configuration not stated): 11%; for `C[Si](C)(C)CNC(=O)OCc1ccccc1`: -1%.
As for `CC(C(=O)N1C(=O)N(C(=O)[C@H](C)C(O)c2ccccc2)[C@H](c2ccccc2)[C@H]1c1ccccc1)[C@@H](O)c1ccccc1` (some centres not stated), the growth inhibition was 4%.

These data come from PubChem BioAssay (NCI).
